Laboratory results as given in PubChem BioAssay (NCATS).
Results filed as inconclusive are left out. Entries that show only a call come without a potency. The source made the active and inactive calls. Calls follow the shape of the full dose curve. Residues, ends and D or L forms follow the SMILES beside them.

Molecular target: Nucleoprotein (Lymphocytic choriomeningitis virus (strain Armstrong)) (UniProt P09992)
Experiment: qHTS for Inhibitors of the Functional Ribonucleoprotein Complex (vRNP) of Lymphocytic Choriomeningitis Arenaviruses (LCMV): LCMV Primary Screen - GLuc reporter signal (AID 1347086); also: nearly all actives have a fitted effect of over 70% in size
Settings: LCMV minigenome vRNP cell assay, Gaussia luciferase reporter; series mostly up to 57.5 µM

Nucleoprotein (Lymphocytic choriomeningitis virus (strain Armstrong)), sequence (P09992 whole entry, looked up): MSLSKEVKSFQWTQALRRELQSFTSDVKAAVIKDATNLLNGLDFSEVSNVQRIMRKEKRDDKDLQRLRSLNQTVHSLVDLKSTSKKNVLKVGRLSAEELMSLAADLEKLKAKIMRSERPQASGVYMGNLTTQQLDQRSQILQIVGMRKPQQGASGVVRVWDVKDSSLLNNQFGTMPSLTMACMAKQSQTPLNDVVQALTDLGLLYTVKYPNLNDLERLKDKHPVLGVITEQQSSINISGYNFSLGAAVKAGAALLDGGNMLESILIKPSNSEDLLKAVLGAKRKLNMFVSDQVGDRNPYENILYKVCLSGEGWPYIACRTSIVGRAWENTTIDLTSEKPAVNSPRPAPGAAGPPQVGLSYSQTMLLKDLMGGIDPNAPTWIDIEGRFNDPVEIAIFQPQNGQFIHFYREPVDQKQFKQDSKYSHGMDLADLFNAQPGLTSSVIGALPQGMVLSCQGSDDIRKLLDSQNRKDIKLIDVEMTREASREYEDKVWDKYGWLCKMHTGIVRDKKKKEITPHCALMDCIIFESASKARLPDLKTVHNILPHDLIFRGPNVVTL

Structure (SMILES)	Potency	activity change, negative = inhibition
CCCCCN(CCCOC)C(=O)C(CCC(=O)O)NC(=O)c1ccc(Cl)c(Cl)c1 (stereo not drawn)	inactive	
O=c1[nH]c(=O)n([C@H]2CCCO2)cc1F	inactive	
CCCCCCCCCCCCCCCCO	inactive	
CN1CCN(c2c(F)cc3c(=O)c(C(=O)O)cn4c3c2SCC4)CC1	inactive	
Cc1cc(OI)c(C(C)C)cc1-c1cc(C(C)C)c(OI)cc1C	inactive	
CC(O)CN(CCN(CC(C)O)CC(C)O)CC(C)O (stereo not drawn)	inactive	
CC(=O)OCC[N+](C)(C)C	inactive	
NCCCCCC(=O)O	inactive	
NCC[C@H](O)C(=O)N[C@@H]1C[C@H](N)[C@@H](O[C@H]2O[C@H](CN)[C@@H](O)[C@H](O)[C@@H]2O)[C@H](O)[C@@H]1O[C@H]1O[C@H](CO)[C@@H](O)[C@H](N)[C@@H]1O		19.2% [at 0.757 µM] (inactive)
CNCC(O)c1ccc(O)c(O)c1 (stereo not drawn)	inactive	
NC(=O)NC1NC(=O)NC1=O (stereo not drawn)	inactive	
C[C@H]1O[C@@H](n2cc(F)c(=O)[nH]c2=O)[C@H](O)[C@@H]1O	inactive	
CCO/C([O-])=N/c1c[n+](N2CCOCC2)no1	inactive	
O=C(O)Cc1sc(-c2ccccc2)nc1-c1ccc(Cl)cc1	inactive	
CCCCN(CCCC)CCCOC(=O)c1ccc(N)cc1	inactive	
COC(=O)/C=C(/C)N	inactive	
NCc1ccc(S(N)(=O)=O)cc1	inactive	
Cc1cccc(C)c1NC(=O)CN1CCCCCC1	inactive	
O=C(C1CCCCC1)N1CC(=O)N2CCCc3ccccc3C2C1 (stereo not drawn)	inactive	

Structure (SMILES)	Potency	activity change, negative = inhibition
CCCCNC(=O)NS(=O)(=O)c1ccc(N)cc1	inactive	
O=C1c2ccccc2C(=O)c2c1ccc(O)c2O	inactive	
Oc1ccc(OCc2ccccc2)cc1	inactive	
NC(=S)N/N=C/c1cccnc1	inactive	
NCCNCCNCCN	inactive	
COC(=O)[C@H](Cc1ccccc1)NC(=O)[C@@H](N)CC(=O)O (H-Asp-Phe-OMe)	inactive	
O=C(NCCO[N+](=O)[O-])c1cccnc1	inactive	
O=C(O)[C@@H]1CSCN1	inactive	
CCc1oc2ccccc2c1C(=O)c1cc(I)c(O)c(I)c1	inactive	
Nc1ccc([N+](=O)[O-])c(C(F)(F)F)c1	inactive	
O=P(O)(O)OCC(O)CO (stereo not drawn)	inactive	
CN1CCN(C(=O)C2CCCCC2)CC1	inactive	
Cc1cc(CCCOc2c(C)cc(-c3noc(C(F)(F)F)n3)cc2C)on1	inactive	
FC1(F)C(F)(F)C(F)(F)C2(F)C(F)(F)C(F)(F)C(F)(F)C(F)(F)C2(F)C1(F)F (stereo not drawn)	inactive	
COc1ccc(O)cc1	inactive	
CCO[C@H](Cc1ccc(OCCc2ccc(OS(C)(=O)=O)cc2)cc1)C(=O)O	inactive	
NC(=O)c1cc[n+](CC2=C(C(=O)[O-])N3C(=O)[C@@H](NC(=O)Cc4cccs4)[C@H]3SC2)cc1	inactive	
CN1N=C(C(N)=O)CCC1=O	inactive	
CN1CCC[C@@H]1c1cccnc1	inactive	
